Among the test systems are NCI-H23 lung; NCI-H322M lung; HOP-62 NSCLC; NCI-H460 lung; HOP-92 NSCLC; NCI-H522 lung; A549/ATCC NSCLC; 786-0 renal; COLO 205 colon; DU-145 prostate; K-562 leukemia; MALME-3M melanoma; MDA-MB-231 breast; RXF 393 renal; SF-268 CNS; SF-539 CNS; UACC-257 melanoma; M14 melanoma; HCT-15 colon; SF-295 CNS.
Common to all, as to assay: NCI-60 one-dose screen, 48 h (100 = growth as untreated, 0 = no growth, -100 = all killed)
What all share (settings): 10 µM unless noted

About 83,000 compounds went through this panel and 20% of them were active in at least one assay; those are over-represented in the sample as a whole.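 The test compound was applied at a single concentration to cells in 96-well plates for 48 hours, and percent growth was recorded.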 A number with no mark means an inactive call. Calls of active or inactive are those of the source. Rule for the calls: active = growth percent below 10; inactive = the rest.

The text below walks through data of PubChem BioAssay (NCI).

As for `COc1ccc(OC)c(N(CCN2C(=O)c3ccccc3C2=O)C(=O)CCl)c1`, the growth was 32.1% in the test with NCI-H23 lung; 97.7% in the test with NCI-H322M lung; -3% (active) in the test with HOP-62 NSCLC; 90.3% in the test with NCI-H460 lung; -11.4% (active) with HOP-92 NSCLC; -73.3% (active) in the test on NCI-H522 lung. Also, the growth in the test on A549/ATCC NSCLC is 76%; with 786-0 renal, 38.6%; with COLO 205 colon, 80.6%; with DU-145 prostate, 86.1%; in the test on K-562 leukemia, 102%; in the test with MALME-3M melanoma it was -36.4% (active). For the same compound, the growth in the test on MDA-MB-231 breast is 69.7%; in the test with RXF 393 renal, 58.7%; with SF-268 CNS, 35.3%; in the test with SF-539 CNS it was 23.1%; in the test with UACC-257 melanoma, 83%; with M14 melanoma it was 84.2%. Also, the growth in the test with HCT-15 colon was 80.3%.

Regarding `CN1CCN(c2nc(Nc3ccc(O)cc3)nc3ccccc23)CC1`, the growth in the test on NCI-H23 lung is 74.8%; with NCI-H322M lung it was 68%; in the test with HOP-62 NSCLC, 74.5%; in the test with NCI-H460 lung it was 13.9%; with HOP-92 NSCLC it was 89.6%; with NCI-H522 lung, 37.5%. Also, the growth in the test with A549/ATCC NSCLC was 42.5%; in the test with 786-0 renal, 64.2%; with COLO 205 colon, 44.1%; in the test with DU-145 prostate it was 63%; in the test on K-562 leukemia, 42%; with MALME-3M melanoma, 61.8%. Further, the growth was 66.2% in the test on MDA-MB-231 breast; 77.3% in the test on RXF 393 renal; 52.5% in the test on SF-268 CNS; 47.2% in the test with SF-539 CNS; 59.2% in the test with UACC-257 melanoma; 50.3% in the test with M14 melanoma. The growth in the test with HCT-15 colon is 32.5%.

As to `CCOC(=O)c1c2c(n3cccc(Cl)c13)C(=O)c1ncccc1C2=O`, the growth is 34.2% in the test on NCI-H23 lung; 26.5% in the test on NCI-H322M lung; 41.9% with HOP-62 NSCLC; 10% in the test with NCI-H460 lung; 87.6% with HOP-92 NSCLC; 81.3% with NCI-H522 lung. Moreover, the growth was 38.4% with A549/ATCC NSCLC; 73.9% in the test with 786-0 renal; 73.5% with COLO 205 colon; 45.8% with DU-145 prostate; 62.3% with K-562 leukemia; 42.7% in the test with MALME-3M melanoma. Also, the growth in the test on MDA-MB-231 breast is 24.9%; in the test with SF-268 CNS, 41.1%; with SF-295 CNS it was 63.9%; in the test on SF-539 CNS, 77.2%; with UACC-257 melanoma, 60.8%; in the test on M14 melanoma, 22.6%. Also, the growth in the test with HCT-15 colon was 25.6%.

As for `O=C(NC(=S)Nc1cccc(NC(=S)NC(=O)c2ccccc2)c1)c1ccccc1`, the growth is 69.1% in the test on NCI-H23 lung; 89% in the test on NCI-H322M lung; 52.5% in the test on HOP-62 NSCLC; 46.4% in the test on NCI-H460 lung; 34.8% with HOP-92 NSCLC; -9.46% (active) in the test on NCI-H522 lung. For the same compound, the growth in the test with A549/ATCC NSCLC was 57.6%; in the test on 786-0 renal, 76.5%; with COLO 205 colon, 56.5%; in the test on DU-145 prostate, 77.5%; in the test with K-562 leukemia it was 68.7%; in the test with MALME-3M melanoma, 55.3%. Besides, the growth was 56.7% in the test on MDA-MB-231 breast; 85.4% in the test with RXF 393 renal; 56.1% in the test on SF-268 CNS; 70% in the test on SF-539 CNS; 44.7% with UACC-257 melanoma; 73.5% in the test on M14 melanoma. Also, the growth in the test on HCT-15 colon was 73.5%.

Turning to `CCCC(=O)CC(C)=O.CCCC(=O)CC(C)=O.[Cu]`, the growth with NCI-H23 lung is 97.3%; in the test on NCI-H322M lung, 99.5%; in the test with HOP-62 NSCLC, 94.3%; in the test with NCI-H460 lung, 107%; in the test on HOP-92 NSCLC, 96.5%; with NCI-H522 lung, 91%. Besides, the growth was 79.4% with A549/ATCC NSCLC; 104% in the test on 786-0 renal; 97.4% in the test on COLO 205 colon; 110% in the test on DU-145 prostate; 104% in the test with K-562 leukemia; 89.9% with MALME-3M melanoma. The growth was 120% in the test with MDA-MB-231 breast; 122% with RXF 393 renal; 103% in the test with SF-295 CNS; 104% with SF-539 CNS; 74.9% in the test with UACC-257 melanoma; 100% with M14 melanoma. Also, the growth in the test with HCT-15 colon is 105%.

Regarding `CSc1nc2c(c(=O)n1C)N=C1c3ccccc3C(=O)C1C(c1ccccc1)N2` (configuration not stated), the growth with NCI-H23 lung was 85%; with NCI-H322M lung, 95.1%; in the test on HOP-62 NSCLC, 76.9%; in the test on NCI-H460 lung, 76.2%; in the test on HOP-92 NSCLC, 28.7%; in the test with NCI-H522 lung it was 103%. Besides, the growth in the test with A549/ATCC NSCLC is 81.6%; in the test on 786-0 renal it was 91.9%; in the test on COLO 205 colon it was 73.5%; in the test on DU-145 prostate, 81.9%; with K-562 leukemia, 32.9%; in the test with MALME-3M melanoma, 42.6%. Moreover, the growth with MDA-MB-231 breast is 82.8%; with SF-268 CNS, 81.7%; in the test on SF-295 CNS, -10.6% (active); in the test on SF-539 CNS it was 68%; with UACC-257 melanoma, 102%; in the test on M14 melanoma, 62.2%. In addition, in the test with HCT-15 colon, the growth was 62.4%.

For `O=C(Nc1ccc(Cl)cc1)c1cc2ccccc2cc1OP(=O)(O)O`, the growth in the test on NCI-H23 lung is -0.361% (active); with NCI-H322M lung it was 22.7%; in the test with HOP-62 NSCLC it was 32.3%; with NCI-H460 lung, 14.2%; with HOP-92 NSCLC, -24% (active); in the test with NCI-H522 lung, 3.47% (active). The growth with A549/ATCC NSCLC is 16.4%; in the test on 786-0 renal, 20.6%; with COLO 205 colon it was 98.9%; with DU-145 prostate, 24.9%; in the test with K-562 leukemia, 27.1%; in the test with MALME-3M melanoma, -16.3% (active). Also, the growth is 55.5% in the test on MDA-MB-231 breast; 32% in the test with SF-268 CNS; -7.61% (active) with SF-295 CNS; 32.1% with SF-539 CNS; 15.7% in the test on UACC-257 melanoma; 31.9% with M14 melanoma. In the test with HCT-15 colon, the growth is 23.2%.

`O=C(Nc1nc2c(s1)CCc1c-2c(Br)n(Cc2ccccc2)c1Br)c1ccccc1`: the growth with NCI-H23 lung was 79.9%; in the test with NCI-H322M lung, 58.9%; in the test on HOP-62 NSCLC, 32.8%; in the test on NCI-H460 lung, 40.8%; in the test on HOP-92 NSCLC, 31.2%; in the test on NCI-H522 lung, 61.9%. Moreover, the growth in the test with A549/ATCC NSCLC was 67.2%; in the test with 786-0 renal it was 56.7%; with COLO 205 colon, 72.7%; in the test on DU-145 prostate it was 74.5%; in the test with K-562 leukemia, 56.8%; in the test with MALME-3M melanoma it was -16.2% (active). The growth was 36.6% in the test with MDA-MB-231 breast; 36.6% with RXF 393 renal; 60.7% with SF-268 CNS; 62.5% with SF-295 CNS; 18.1% in the test on SF-539 CNS; 64.9% in the test with UACC-257 melanoma. In the test with HCT-15 colon, the growth was 81.6%.
